Experimental data published in the supplement of paper PMC6555819.

system: PPARg:RXRa 270nM:90nM, anti-RXR (NR concentration 270 nM, RXRa partner concentration 90 nM); assay: PBM binding z-score (relative to random genomic background probes); higher = stronger binding; sequences stand for … in GC…GCGATTGACAGCGTAGAATGAAGG
Summary of the method: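 For binding z-scores, the reference was random background probes on custom Agilent 4×180K protein-binding microarrays. These arrays were incubated 1 h with ligand-free nuclear receptor dimers in PBS pH 7.4, 2% milk, 0.02% Triton X-100, 1 mM DTT, 0.2 mg/mL BSA and 0.4 mg/ml salmon testes DNA. Fluorescence was scanned after antibody detection of each partner (one per run) and regression-normalized.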

Sequence	PBM binding z-score
ATCGAAAGGTCGACGAGGTGAATATACACCGTTT	3.62
CGTCCTAGGTCAAGGTCAGTGAAAGAGACTCGAA	4.45
CTCGAAAGGTCGTGCTCAGGTGAGCATACCAAAC	4.08
ATCGAAAGGTCGAAGGTGAGTATACCCACCCGAA	5.13
CCGGCTGGGGCAGAAAGGTTACCATACCATCCGG	1.64
AGAATGAGGTTATTAAGACCAGGGAATTGCGGTC	1.93
ATCGAACGGTCGAAGGTGAGTATACCCACCCGAA	1.22
CATACAGGGTCAGCTAGGCAAGAGTAGGGACGGC	3.02
AGAATGAGGTTAAGATCAGGGAAACAGAATACAT	2.54
ACAGACAGGTGAGGGAAGGTAACTCAGCTGGACG	-0.0319
GCTAGTTGGTCAGTAGAAGGTCACACACCGGTCG	2.23
CCAGACAGGTGAGAAGGCAACTCAGCCTCGATTA	0.793
ATCTCTAGGTAAAGTTCCGTGAAAGATCGATAGA	0.898
TCTAGTTGGTCACGGAGGTCACGCACGACGGGTA	4.7
TTACCATGGTGAAAGGTCGTTGATGCACGCCTTG	6.89
CGAACTAGGTCATTGACAGGACATTGAATAGTAA	6.42
GGAACGAGGGCAAGTAGATAGCAGAGTTTGATGG	0.904
AGAACGAGGGCACGCTGAGTTGATCGCAGAGTAG	1.66
CATCCAGGGTCAGCTAGGCCAGAGTAGGGACGGC	3.3
CCGAGTAGGTTATGGGGAATTCAGGCAACGGTGA	2.43

Sequence	PBM binding z-score
ACTCGGAGGACAAAGGTCGGAGCTACGCCAGTGA	5.7
GGAACGAGGGCAAAGTTGACAGCATCTGTCGACG	7.66
TCTTGTTGATCAAGCAGGTTAAGAAAGCCTGAGT	1.11
CCGAGTAGGTTATGGGGCCTTCAGGCAACGGTGA	2.56
TCTCGGAGGACGCGAAAGGTCAGAGCTCGACATC	3.46
TAGCCTAGGTCAGATTGGGCCAGTATACGCTATA	0.735
GATATTAGTTGAAAGGGCAACCGAATGATTCTCG	4.65
GGAACGAGGGCAAGCTGATAGCAGAGTTTGATGG	0.733
CCGACTGGGGCACGGTTACCATAACGCACAGCCA	0.982
GCAGACAGGTGGAACGCAGGTAACTCAGGGTGGC	-0.6
AGAATGAGGCTATACGTAGATCAGGGAAGAAAGT	0.267
CCAGACAGGTGAGAAGGTACCTCAGCCTCGATTA	0.244
GCTAGCAGGCCATTTGCGTCACTCAATGACGGGC	-0.578
ATCGAAAGTTCGACGAGGTGAGTATACACCGTTT	0.561
CCTCAGAGGACAACAGGAGGTCAGAGCTGCCAGA	0.51
CGTCAAAGTTCAACTAAGGTAACGTACAGCACGC	5.62
GAAACAGGGTCAAGGCCAGAGTACGCGTATTGAT	6.19
GCTTGTAGATCAAGGTTAAGAACGACTAAGCTAA	2.18
TCTTGTAGATCAAAGGTTAAGAATGCCGAAGCCT	7.95
GCTTGTAGTTCAAGGTTAAGAAAGACTAAGCTAA	2.09
